Assay outcomes from PubChem BioAssay.
Hits are enriched below; roughly 2.3% of the tested compounds scored in any of these assays.
Rtt109 Vps75: inhibitors of Candida albicans Rtt109/Vps75 histone acetyltransferase; hit rate 0.16% among 330,000; purified Rtt109/Vps75, ThioGlo CoA-SH fluorescence, 4 h; inhibition, % at 34.9 µM;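 active = inhibition of at least 50% in every replicate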
PDI turbidity: PDI (human) enzyme inhibition. AID 588391. inhibition, % at 10 µM. PDI insulin aggregation turbidity, A650, 90 min. hit rate 0.052% among 350,000. P07237;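 active = mean inhibition across replicates of 30% or more, whatever share of single replicates reach that level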
SIRT5 block: blocks human SIRT5 desuccinylation of peptide; Q9NXA8; Purified SirT5, succinyl-peptide AMC, trypsin-coupled fluorescence; inhibition, % at 15 µM; hit rate 1.1% among 330,000; in the data active = inhibition above about 15%
Target sequence (Q9NXA8 whole entry, looked up): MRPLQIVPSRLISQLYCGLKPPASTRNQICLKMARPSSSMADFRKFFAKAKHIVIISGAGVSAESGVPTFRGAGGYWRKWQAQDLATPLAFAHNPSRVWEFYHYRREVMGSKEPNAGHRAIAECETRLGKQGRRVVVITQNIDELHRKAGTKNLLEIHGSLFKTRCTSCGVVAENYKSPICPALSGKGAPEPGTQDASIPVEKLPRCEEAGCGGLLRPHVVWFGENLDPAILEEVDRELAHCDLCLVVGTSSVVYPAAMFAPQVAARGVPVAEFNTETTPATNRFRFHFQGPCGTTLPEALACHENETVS
DENV2 CPE rescue: DENV2-induced cell death inhibition. DENV2-infected cells, cytopathic effect rescue, plate reader. CPE inhibition, % at 9.99 µM. hit rate 1.7% among 350,000. AID 651640; in the data active = CPE inhibition above about 20%, passing the limit was not always enough; tested in BHK-21 cells;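 note: 0% = median of neutral control wells and 100% = median of positive control wells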
ERp5 inh: ERp5 (human) disulfide isomerase inhibition. ERp5 insulin aggregation, absorbance 650 nm, 90 min. inhibition, % at 9.99 µM. hit rate 0.05% among 350,000. AID 651711;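 active = mean replicate inhibition above about 25%, with every replicate also reaching it, limit read from the data, passing the limit was not always enough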
Starred values were filed as active, the others as inactive.

What do the screens show for `O=C([C@H]1[C@H](CO)[C@H]2Cn3c(cccc3=O)[C@H]2N1Cc1ccccc1Cl)N1CCOCC1`?
SIRT5 block: -4; DENV2 CPE rescue: -10; ERp5 inh: 0

What do the screens show for `C[C@H]1CN([C@@H](C)CO)C(=O)c2cc(C#CC(C)(C)O)cnc2O[C@@H]1CN(C)C(=O)c1ccccc1F`?
SIRT5 block: -1; DENV2 CPE rescue: -1; ERp5 inh: 2

Results for COc1ccc2c3c([nH]c2c1)[C@H](CO)N(S(C)(=O)=O)CC31CCN(Cc2ccccc2)CC1 ?
DENV2 CPE rescue: -13

How did CCOc1ccc(S(=O)(=O)n2nc(C)c(S(=O)(=O)N3CCOCC3)c2C)cc1 do in these assays?
Rtt109 Vps75: 1; PDI turbidity: -1; SIRT5 block: -1; DENV2 CPE rescue: 2; ERp5 inh: -3

How did O=C(CN1CCOCC1)N1CCCCN2[C@H](CO)[C@H](c3ccc(C#Cc4ccccc4)cc3)[C@@H]2C1 do in these assays?
SIRT5 block: 1; DENV2 CPE rescue: 31*; ERp5 inh: -1

How did COc1cccc(-c2ccc([C@@H]3[C@@H](CO)N4CCCCN(CC5CC5)C[C@@H]34)cc2)c1 do in these assays?
SIRT5 block: -1; DENV2 CPE rescue: 16; ERp5 inh: 15

Results for C[C@@H]1CCCCO[C@@H](CN(C)Cc2ccc3c(c2)OCO3)[C@@H](C)CN([C@H](C)CO)C(=O)c2cc(NS(=O)(=O)c3ccc(F)cc3)ccc2O1 ?
SIRT5 block: 11; DENV2 CPE rescue: -3; ERp5 inh: 0

What do the screens show for `CNC[C@@H]1Oc2ccc(NS(=O)(=O)c3ccc(C)cc3)cc2CC(=O)N([C@H](C)CO)C[C@H]1C`?
SIRT5 block: -2; DENV2 CPE rescue: 42*; ERp5 inh: -6

Results for Cc1ccc(S(=O)(=O)NCC[C@@H]2CC[C@@H](NC(=O)c3ccccn3)[C@@H](CO)O2)cc1 ?
SIRT5 block: -1; DENV2 CPE rescue: 2; ERp5 inh: -2

What do the screens show for `C[C@H](CO)N1C[C@H](C)[C@H](CN(C)C(=O)Nc2ccc(F)cc2)Oc2ncc(C#Cc3ccc(C(F)(F)F)cc3)cc2C1=O`?
SIRT5 block: 16*; DENV2 CPE rescue: 2; ERp5 inh: -3

What do the screens show for `CCN(CC)CCNC(=S)Nc1ccc2nc(N3CCN(CC)CC3)cc(C)c2c1`?
Rtt109 Vps75: 7; PDI turbidity: -6; SIRT5 block: -3; DENV2 CPE rescue: 6; ERp5 inh: 0

What do the screens show for `CO[C@H]1CN(C)C(=O)c2cc(NC(=O)NC(C)C)ccc2OC[C@H](C)N(Cc2ccccc2)C[C@H]1C`?
SIRT5 block: 8; DENV2 CPE rescue: 0; ERp5 inh: 0

How did O=C(NC1CCCC1)N1CC(=O)N2[C@@H](CO)[C@H](c3ccc(-c4cccc(F)c4)cc3)[C@@H]2C1 do in these assays?
SIRT5 block: -3; DENV2 CPE rescue: -5; ERp5 inh: 2

What do the screens show for `Cn1c(=N)n(CC(=O)c2ccc(Br)cc2)c2ccccc21`?
Rtt109 Vps75: 1; PDI turbidity: -1; SIRT5 block: -2; DENV2 CPE rescue: 66*; ERp5 inh: -4

How did COc1ccc(CN(C)C[C@H]2OCCCC[C@H](C)Oc3ccc(N(C)C)cc3C(=O)N([C@H](C)CO)C[C@H]2C)cc1 do in these assays?
SIRT5 block: 22*; DENV2 CPE rescue: 4; ERp5 inh: -4

Results for C[C@H](CO)N1C[C@H](C)[C@@H](CN(C)S(=O)(=O)c2ccc(F)cc2)Oc2ccc(NC(=O)CCCCCC(=O)Nc3ccccc3N)cc2C1=O ?
DENV2 CPE rescue: 26*; ERp5 inh: 2

Results for COc1ccccc1-c1ccc([C@H]2[C@H]3CN(C(=O)c4ccncc4)CCCCN3[C@H]2CO)cc1 ?
SIRT5 block: 0; DENV2 CPE rescue: 22*; ERp5 inh: -4

What do the screens show for `FC(F)(F)c1ccc(Oc2ccc3ccccc3c2Br)nc1`?
Rtt109 Vps75: -8; PDI turbidity: 8; SIRT5 block: 24*; DENV2 CPE rescue: -7; ERp5 inh: 0

Results for CN(C)CC#Cc1cccc(-c2nc(C(=O)N3CCN(C)CC3)cc3c2[C@@H](CCO)N(S(=O)C(C)(C)C)C3)c1 (some centres not stated) ?
SIRT5 block: -8; DENV2 CPE rescue: inconclusive; ERp5 inh: 0

Results for O=[N+]([O-])c1cccc(/C=N/Nc2ccccn2)c1 ?
Rtt109 Vps75: 2; PDI turbidity: 5; SIRT5 block: -8; DENV2 CPE rescue: -4; ERp5 inh: 1

What do the screens show for `C[C@H](NC(=O)[C@@H]1[C@@H](CO)[C@@H]2Cn3c(cccc3=O)[C@@H]2N1Cc1cccnc1)c1ccccc1`?
SIRT5 block: 11; DENV2 CPE rescue: 41*; ERp5 inh: -1

How did COc1cccc(NC(=O)N[C@@H]2C=C[C@@H](CC(=O)N3CCCCC3)O[C@H]2CO)c1 do in these assays?
SIRT5 block: -3; DENV2 CPE rescue: 1; ERp5 inh: 2

What do the screens show for `Cn1c(SCC(=O)NC2CCCCC2)nnc1-c1cccnc1`?
Rtt109 Vps75: 54*; PDI turbidity: -2; SIRT5 block: -6; DENV2 CPE rescue: 1; ERp5 inh: 7

What do the screens show for `CCN(CC)CCCn1c2c(c(SCC(=O)Nc3cccc(C(C)=O)c3)nc1=O)CCC2`?
Rtt109 Vps75: 11; PDI turbidity: 8; SIRT5 block: 5; DENV2 CPE rescue: 1; ERp5 inh: -1

How did CC(C)NC(=O)N(C)C[C@H]1Oc2c(cccc2N(C)C)C(=O)N([C@@H](C)CO)C[C@H]1C do in these assays?
SIRT5 block: 1; DENV2 CPE rescue: 22*; ERp5 inh: 1

How did O=[N+]([O-])c1ccc(O)c(/C=N/n2c(CO)nc3ccccc32)c1 do in these assays?
Rtt109 Vps75: 14; PDI turbidity: 4; SIRT5 block: 12; DENV2 CPE rescue: 7; ERp5 inh: 2

Results for C[C@H]1CN([C@@H](C)CO)C(=O)c2cc(C#CC(C)(C)O)cnc2O[C@H]1CN(C)Cc1cncnc1 ?
SIRT5 block: 4; DENV2 CPE rescue: 33*; ERp5 inh: 0

What do the screens show for `C[C@@H]1CCCCO[C@H](CN(C)Cc2ccncc2)[C@@H](C)CN([C@@H](C)CO)C(=O)c2cc(NC(=O)NC3CCCCC3)ccc2O1`?
SIRT5 block: 6; DENV2 CPE rescue: 75*; ERp5 inh: -3

How did Cc1ccc(S(=O)(=O)Nc2ccc3c(c2)C(=O)N([C@@H](C)CO)C[C@@H](C)[C@H](CN(C)CC2CCCCC2)O3)cc1 do in these assays?
SIRT5 block: 1; DENV2 CPE rescue: 13; ERp5 inh: -1

How did COc1ccccc1-c1ccc2c(c1)O[C@H](CN(C)S(=O)(=O)c1ccc(F)cc1)[C@H](C)CN([C@@H](C)CO)S2(=O)=O do in these assays?
SIRT5 block: 18*; DENV2 CPE rescue: 1; ERp5 inh: -7

Results for COc1ccc2c3c(n(C)c2c1)[C@H](CO)N(CC1CC1)CC31CCN(Cc2nccs2)CC1 ?
DENV2 CPE rescue: 45*
